In the library only some 1.6% were active in any assay of this set; here they are far more common.
Nox1 inh: human Nox1 inhibition; HT29 cells, luminol chemiluminescence ROS; inhibition, % at 6.7 µM; Q9Y5S8; AID 1792; 0.81% of 16,000 active
rat GALR2 ag: GALR2 (rat) receptor agonism; activation, % at 10 µM; O08726; 0.5% of 16,000 active; cell-based GALR2 agonist screen; in the data active = activation above about 15%
Target sequence (O08726 whole entry, looked up): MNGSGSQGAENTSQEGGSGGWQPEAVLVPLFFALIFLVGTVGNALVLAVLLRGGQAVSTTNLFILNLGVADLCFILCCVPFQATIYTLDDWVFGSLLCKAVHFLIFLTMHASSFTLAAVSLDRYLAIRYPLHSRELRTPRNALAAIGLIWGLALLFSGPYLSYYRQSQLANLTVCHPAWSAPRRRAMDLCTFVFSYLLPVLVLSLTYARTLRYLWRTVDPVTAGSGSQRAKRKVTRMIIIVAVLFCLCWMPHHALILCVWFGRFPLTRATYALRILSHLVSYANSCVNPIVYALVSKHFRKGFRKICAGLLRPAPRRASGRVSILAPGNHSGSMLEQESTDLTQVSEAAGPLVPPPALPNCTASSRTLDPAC
luminol inh ctr: luminol signal inhibition, Nox1 inhibitor counter-screen. 0.4% of 16,000 active. inhibition, % at 6.7 µM. HRP/luminol/H2O2 chemiluminescence counterscreen; also: reference of the scale not given here
Hits are given with their value; - = inactive. Rule as the data show it, unless noted: active = inhibition above about 75%; inactive = the rest.

SMILES	Nox1 inh	rat GALR2 ag	luminol inh ctr
O=C1CC(c2ccc(NC(=O)C(F)(F)F)cc2)C(=O)N1c1ccc(OC(F)(F)F)cc1 (configuration not stated)	-	-	-
Cc1ccc(NC(=O)CSC2CC(=O)N(c3ccccc3)C2=O)c(Cl)c1 (configuration not stated)	-	-	-
Cc1nc2cccc(F)c2c(=O)[nH]1	-	-	-
COc1ccccc1NC(=S)Nc1ccccn1	-	-	-
COC(=O)c1ccc(S(=O)(=O)NNC(=O)c2c(O)c3sccc3[nH]c2=O)n1C	-	-	78.4
COc1cc(/C=N\n2c(C)n[nH]c2=S)cc(OC)c1OC	-	-	100.9
CSc1nn(-c2ccccc2)cc1C(N)=O	-	-	-
C=CCn1c(SCc2n[nH]c(=S)n2C)nnc1-c1ccccc1	-	-	82.0
COc1ccc(S(=O)(=O)NNC(=O)c2cccn2-c2ccc(F)cc2)cc1	-	-	-
Nc1nc(NCc2ccco2)n[nH]1	94.4	-	90.2
COc1cc(C=Nc2ccc(C)c(C)c2)cc(OC)c1OC	-	-	-
S=C(Nc1ccc(Cl)cc1)Nc1ccc(-c2csnn2)cc1	-	-	-
S=C(NNc1nccc(-c2cccnc2)n1)Nc1ccccc1	85.6	-	-
O=C(OCc1cc2c(cc1[N+](=O)[O-])OCO2)C1c2ccccc2Oc2ccccc21	-	-	-
O=c1ccc(-c2ccncc2)n[nH]1	-	23.2	-
N#C/C(=C\c1ccc(O)cc1)c1ccc([N+](=O)[O-])cc1	-	-	100.6
COc1ccc(/C(N)=N/OC(=O)c2ccccc2)cc1OC1CCCC1	-	-	-
Cc1cc(C(=O)Oc2ccccc2)oc(=O)c1	-	-	-
C=CCn1c(SCC(=O)NNC(=S)NC)nnc1-c1ccccc1	-	-	88.7
CN(C)c1cc(NNS(=O)(=O)c2cccc(C(F)(F)F)c2)nc(N(C)C)c1C#N	-	-	80.1
Cn1c(CSc2ccccc2)n[nH]c1=S	-	-	-
O=c1[nH][nH]c2cccc(F)c12	79.3	-	-
FC(F)(F)c1ccnc(NCc2ccco2)n1	-	-	-
O=c1c(Cl)c2oc3ccccc3nc-2c2ccccc12	90.1	-	-
ON/C=N/c1nnc(Cc2ccc(F)cc2)s1	-	-	-
SMILES	Nox1 inh	rat GALR2 ag	luminol inh ctr
Cc1ccc(S(=O)(=O)N/N=C/c2ccc(-c3cccc([N+](=O)[O-])c3)o2)cc1	-	-	-
CCOC(=O)/C(C#N)=C/Nc1ccsc1C(=O)OC	-	-	-
COC(=O)c1sccc1NNC(=O)CC#N	87.2	-	-
Clc1ccc(NCc2cccnc2)c(Cl)c1	-	-	-
ON/C=N/c1nnc(C(F)(F)F)s1	80.3	-	-
CCC(=O)N1c2cc(Cl)ccc2-n2c(nn(C(=O)CC)c2=O)N1C(=O)CC	88.5	-	-
Cc1ccc(-c2cc(Cc3ccncc3)c(=O)[nH]n2)cc1	-	-	-
O=S(=O)(Cc1ccc(Cl)cc1)NCc1cccnc1	-	27.2	-
Cc1oc(-c2ccc(Cl)cc2)cc1C(=O)C(C#N)=C1SCCS1	-	-	-
CC(C)(C)OC(=O)NCc1n[nH]c(=S)n1Cc1ccccc1	-	-	-
Cc1c(Br)sc2sc(-c3ccnc(SCC(=O)Nc4ccccc4)n3)c(C)c12	-	-	-
C=CCn1c(SCC(=O)N2CCc3ccccc32)nnc1-c1ccc(Cl)cc1	-	-	-
COC(=O)c1ccccc1NC(=S)Nc1ccc(Cl)cn1	-	-	98.4
COC(=O)c1ccc(S(=O)(=O)NNc2c(Cl)cncc2Cl)n1C	-	-	-
S=C(NCc1cccnc1)NNC(=S)NNc1ccccc1	-	-	-
N/C(=N\OC(=O)c1ccc(C#Cc2ccccc2)o1)c1cccc(C(F)(F)F)c1	-	-	-
O=C1CN(c2ccc(OC(F)(F)F)cc2)C(=O)CN1CC1CC1	-	43.5	-
CC(C)(C)OC(=O)N[C@@H](Cc1ccccc1)c1n[nH]c(=S)n1CC1CCCO1 (some centres not stated)	-	-	97.3
CCn1cc(C(=O)O)c(=O)c2cc(Cl)ccc21	-	-	-
O=C(NNc1nc(-c2cccc([N+](=O)[O-])c2)cs1)c1ccccc1Cl	75.2	-	-
O=c1[nH]c2ccccc2c(=O)n1CCSc1nc2ccccc2o1	-	-	-
CN(C)c1ccc(/C=C(\C#N)c2ccc([N+](=O)[O-])cc2)cc1[N+](=O)[O-]	-	-	-
CC1C/C(=N\Nc2cc(Cl)cc(Cl)c2)c2cc(Cl)ccc2S1(=O)=O (configuration not stated)	-	-	-
CCc1ccc(N=Cc2ccc(N(C)CCC#N)cc2)cc1	-	-	-
c1ccc(N2CC3CCc4ccccc4C3=N2)cc1 (configuration not stated)	-	23.0	-
O=C(NNc1ccc(-c2csnn2)cc1)c1ccc(Cl)cc1	-	-	75.1
CCCCNC(=O)NNc1cc(N(C)C)c(C#N)c(N(C)C)n1	-	-	-
Nc1nc(-c2cccc([N+](=O)[O-])c2)cs1	-	-	-

Screens (PubChem)
